# From paper PMC12136788
# Changes are numbered by the printed parent chain. Over roughly 24,000 sequences, “enrichment r” has its median near 0.99; the highest 2% begin near 3.7. This is one part of a sample in which the highest values are shown more often than they occur.
# T1: UNK ZnF1-3 (human, UniProt Q9C0B0 31-174)
# T1 sequence: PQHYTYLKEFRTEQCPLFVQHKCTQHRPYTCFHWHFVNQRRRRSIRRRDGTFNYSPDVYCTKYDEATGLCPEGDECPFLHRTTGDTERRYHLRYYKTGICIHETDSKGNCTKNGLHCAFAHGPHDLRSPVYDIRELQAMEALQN
# B1: chr12:48362563:48362564:+_ENSG00000134291_ENST00000256686|hu_mus|FALSE|FALSE (ssRNA)
# RNA: GGGAGUUCUACAGUCCGACGAUCUCCGUCAAGCCCUUCGAUAGACCCUUGCGGGGGAAACUGUAAUCACUUUGUAUGGGGAAGGAAAAGAAACGCCAAAAACUUUCCAAAAAGCGGGGGUGGGGUGAGGCGGGAGGGGGAGGUCAACAGAGGAUUGAGCAUCA
# B2: chr14:76904430:76904431:+_ENSMUSG00000022010_ENSMUST00000022587|mus_mus|mus_mus_mus_hu_True|88_98 (ssRNA)
# RNA: GGGAGUUCUACAGUCCGACGAUCUGCAGCCAAAAACAGAGAGAGGGCGGGAGGGAGGGAACACCAGCAGCCUUGUAUAAGCUAGAUAAAAUCUUCUGGCUUUCCGCAGCCCAGGGAGAAACAGAAAACGGCAGCCCUAAUUUACAACAGAGGAUUGAGCAUCA
# B3: chr14:76904430:76904431:+_ENSMUSG00000022010_ENSMUST00000022587|mus_mus|mus_mus_mus_hu_True|98_98 (ssRNA)
# RNA: B2 RNA with C47A, G48A, G49A, G50A, G52A, G53A
# B4: chr14:76904430:76904431:+_ENSMUSG00000022010_ENSMUST00000022587|mus_mus|mus_mus_mus_hu_True|98_108 (ssRNA)
# RNA: B2 RNA with A27U, C29G, C30A, C36A, C47A, G48A, G49A, G50A, G52A, G53A
# B5: chr14:76904430:76904431:+_ENSMUSG00000022010_ENSMUST00000022587|mus_mus|mus_mus_mus_hu_True|48_98 (ssRNA)
# RNA: B2 RNA with C47A, G48A, G49A, G50A, G52A, G53A, U91C, U93G, U94C
# B6: chr14:76904430:76904431:+_ENSMUSG00000022010_ENSMUST00000022587|mus_mus|mus_mus_mus_hu_True|68_68 (ssRNA)
# RNA: GGGAGUUCUACAGUCCGACGAUCUGCAGCCAAAAACACCCUCGUGGAAAAAAAGAGGGAACACCAGCAGCCUGGUUUAAGCUAGAUAAAAUCUUCUGGCUUUCCGCAGCCCAGGGAGAAACAGAAAACGGCAGCCCUAAUUUACAACAGAGGAUUGAGCAUCA
# B7: chr14:76904430:76904431:+_ENSMUSG00000022010_ENSMUST00000022587|mus_mus|mus_mus_mus_hu_True|48_88 (ssRNA)
# RNA: B2 RNA with G38C, A39C, G40C, A41U, G42C, A43G, G44U, U91C, U93G, U94C
# B8: chr14:76904430:76904431:+_ENSMUSG00000022010_ENSMUST00000022587|mus_mus|mus_mus_mus_hu_True|38_98 (ssRNA)
# RNA: B2 RNA with C47A, G48A, G49A, G50A, G52A, G53A, G97A, U101G, C104U
# B9: chr7:148083511:148083512:+_ENSMUSG00000025487_ENSMUST00000026560|mus_mus|FALSE|FALSE (ssRNA)
# RNA: GGGAGUUCUACAGUCCGACGAUCCAAAUCCAGCACUCGCGGCUGCACCCACGUCAUGUGAACCCGCUUGUCCACCUCGUCUAUGCUGCCUCUCACCAGCCCCACCGAGAGUGCCUUCAUCACCAGCAACUCCACCUUGUUGACCAACAGAGGAUUGAGCAUCA
# B10: 104840732_104840852_1265_3pUTR_ENSMUSG00000021710_ENSMUST00000109315|mouse|control|control (ssRNA)
# RNA: GGGAGUUCUACAGUCCGACGAUCGACCACCUCAAUGGGAAAGUACUCCUUGAGGGACUCCUGGUCCACAGAGUACUUGAGCUCCUCUGUCUGGGUCAUGUAGUAAUGGAGGUCCCAUGCGUUGAUCUUCCCGUCGUAUGCAAACAACAGAGGAUUGAGCAUCA
# B11: chr15:63447868:63447869:-_ENSG00000185088_ENST00000411926|hu_hu|FALSE|FALSE (ssRNA)
# RNA: GGGAGUUCUACAGUCCGACGAUCCCCUUCUGUGAGUCUGGCCUUUCCUCCUGUAGGCUGGCACAACACUGUUGAACAACCUACACAAAGAACCACUGUCUGAGCAUGGCUGAAAACCGUGGUGAUCUUGUAGCAACCUGGACACAACAGAGGAUUGAGCAUCA
# B12: chr3:148479741:148479742:-_ENSMUSG00000028184_ENSMUST00000106128|mus_mus|motif|central (ssRNA)
# RNA: GGGAGUUCUACAGUCCGACGAUCACAAUGCAGGCCUACAGAAAAACAAAACAAAACAAAAACAAAAACCGGUAGGGCCCGGUUUACAGACUCAGUUCACCAACUGCCGCAAGGAACAUGGCCGGGAGGGAGGGUCUCUUGUUUCAACAGAGGAUUGAGCAUCA
# B13: chr2:175006660:175006661:-_ENSG00000138430_ENST00000344357|hu_mus|motif|central (ssRNA)
# RNA: GGGAGUUCUACAGUCCGACGAUCUAGAAUGGGCCCAAUCAUCUCCUCGUCCUUCAGCUGGAGCUCCUCGUGAAUUAUCUCGGUGUCUCGGAUGGGAUCUACACUUCCUUCAACAUGCGUGAUAUCAUCGUCUUCAAAAGCACGCAACAGAGGAUUGAGCAUCA
# B14: chr17:56552419:56552420:-_ENSMUSG00000013236_ENSMUST00000086828|mus_mus|mus_mus_mus_hu_False|38_98 (ssRNA)
# RNA: GGGAGUUCUACAGUCCGACGAUCAAAAAAUACACUAUAAAAAAAAAAUGAAAUGUCACGGGAUACAGUUACACUGAGAGUUUUAAAAGAAAGCUGGAAAAAAAAUGCAGCCCAGUGUCCCCAGGCUGCAGAGCGGGGAGGAGCCAACAGAGGAUUGAGCAUCA
# B15: chr17:56552419:56552420:-_ENSMUSG00000013236_ENSMUST00000086828|mus_mus|mus_mus_mus_hu_False|1_38 (ssRNA)
# RNA: B14 RNA with A38U, A39U, A138C, G139A, C143G
# B16: chr17:56552419:56552420:-_ENSMUSG00000013236_ENSMUST00000086828|mus_mus|mus_mus_mus_hu_False|38_38 (ssRNA)
# RNA: B14 RNA with A38U, A39U
# B17: chr17:56552419:56552420:-_ENSMUSG00000013236_ENSMUST00000086828|mus_mus|mus_mus_mus_hu_False|38_88 (ssRNA)
# RNA: B14 RNA with A38U, A39U, U48A, G49A, A50G, U53A, G54A, U55A, C56A
# Biological target: T1, UNK ZnF1-3
# Test: nsRBNS (natural sequence RNA bind-n-seq); RBNS binding buffer (assumed for nsRBNS): 25 mM Tris pH 7.5, 150 mM KCl, 3 mM MgCl2, 0.01% Triton X-100, 500 ug/ml BSA, 20 U/ml SUPERase-In, 4 C; UNK is unkempt and MSI1 is Musashi-1; names of the RNAs are library labels; protein concentration not given here; high values mean tight binding
row,Binder,binding signal
1,B1,2.36 enrichment R
2,B2,3.29 enrichment R
3,B3,4.46 enrichment R
4,B4,3.93 enrichment R
5,B5,3.64 enrichment R
6,B6,2.29 enrichment R
7,B7,2.24 enrichment R
8,B8,4.97 enrichment R
9,B9,0.937 enrichment R
10,B10,0.691 enrichment R
11,B11,0.955 enrichment R
12,B12,2.06 enrichment R
13,B13,0.77 enrichment R
14,B14,7.57 enrichment R
15,B15,5.3 enrichment R
16,B16,5.93 enrichment R
17,B17,13.5 enrichment R
